# Results from the supplement of paper PMC3545927.
# The list shows a part of the results. The true hit rate is not given.
# B1: HC1938 (peptide)
# chain: CATTPCSGSTAGNASASA
# B2: HC153 (peptide)
# chain: CAEVVTETWVAGNASASA
# B3: HC240 (peptide)
# chain: CAEDGVNYATAGNASASA
# B4: HC1499 (peptide)
# chain: CATERLYVGGAGNASASA
# B5: FS-941 (peptide)
# chain: CALNPREKKDAGNASASA
# B6: FS-91 (peptide)
# chain: CASKSRIKKDAGNASASA
# B7: FS-2248 (peptide)
# chain: CAKTRRSVDGAGNASASA
# B8: FS-2284 (peptide)
# chain: CARPKRKVAPAGNASASA
# B9: FS-2216 (peptide)
# chain: CARKRRLVAPAGNASASA
# B10: FS-2410 (peptide)
# chain: CARALRLVDGAGNASASA
# B11: FS-739 (peptide)
# chain: CAYPVREKKDAGNASASA
# B12: FS-1733 (peptide)
# chain: CARKRRQSEGAGNASASA
# B13: HC740 (peptide)
# chain: CASYLKGSSGAGNASASA
# B14: HC1602 (peptide)
# chain: CAIQRLHGLSAGNASASA
# B15: HC2148 (peptide)
# chain: CAWVVTSTWVAGNASASA
# B16: HC474 (peptide)
# chain: CAFKIRMYVGAGNASASA
# B17: FS-1560 (peptide)
# chain: CARKRRVRKDAGNASASA
# B18: FS-2976 (peptide)
# chain: CARKRRSLGDAGNASASA
# B19: FS-2979 (peptide)
# chain: CARKRRVLTPAGNASASA
# B20: HC1526 (peptide)
# chain: CACTMLVCGDAGNASASA
# B21: FS-3109 (peptide)
# chain: CARTNRDMHGAGNASASA
# B22: FS-1947 (peptide)
# chain: CARFGRQDEGAGNASASA
# B23: FS-2240 (peptide)
# chain: CARTIRSFEGAGNASASA
# B24: FS-1656 (peptide)
# chain: CASKGRRRKDAGNASASA
# B25: TV3 (peptide)
# chain: CALYFQSGTVAGNASASA
# B26: HC648 (peptide)
# chain: CAVFSQMETKAGNASASA
# B27: HC882 (peptide)
# chain: CAGYTGDFDSAGNASASA
# B28: HC1532 (peptide)
# chain: CAICESAGVQAGNASASA
# B29: FS-87 (peptide)
# chain: CARRNRLRKDAGNASASA
# B30: FS-2822 (peptide)
# chain: CARTGRPVEPAGNASASA
# B31: FS-2039 (peptide)
# chain: CARKRRSTNEAGNASASA
# B32: FS-2687 (peptide)
# chain: CARKGRNKEIAGNASASA
# B33: FS-2686 (peptide)
# chain: CARKGRCVEPAGNASASA
# B34: FS-2780 (peptide)
# chain: CARRKRLRQDAGNASASA
# B35: FS-2696 (peptide)
# chain: CARKRKGSDDAGNASASA
# B36: FS-2217 (peptide)
# chain: CARKRRSTDFAGNASASA
# B37: FS-1967 (peptide)
# chain: CARRKRKNKDAGNASASA
# B38: HC1218 (peptide)
# chain: CAQVPSPEFFAGNASASA
# B39: HC838 (peptide)
# chain: CAVTVPHPNIAGNASASA
# B40: HC361 (peptide)
# chain: CASLLAPGAKAGNASASA
# B41: FS-1669 (peptide)
# chain: CADKRRSVRIAGNASASA
# B42: FS-1814 (peptide)
# chain: CAVERRSVNKAGNASASA
# B43: FU7 (peptide)
# chain: CARKPRCGNPAGNASASA
# B44: FS-2702 (peptide)
# chain: CARKRRSVNPAGNASASA
# B45: FS-2614 (peptide)
# chain: CARTQRSTEIAGNASASA
# B46: FS-2881 (peptide)
# chain: CARAERKTEIAGNASASA
# B47: FS-2126 (peptide)
# chain: CAMKRRSVTMAGNASASA
# B48: FS-833 (peptide)
# chain: CANKRRSVRFAGNASASA
# Molecular target: furin, P09958
# Test: furin cleavage Z-score vs untreated control; higher = more cleavage, active = 3.5 or more, inactive = 1 or less, 8 variable residues between constant flanks
# Summary of the method: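 Magnetic beads held 8-mer peptides by the N-terminus, each fused to a cDNA oligonucleotide, and purified furin was added for 7.5, 15 or 30 min. Released DNA was sequenced after PCR adapter tagging. The cleavage Z-score is the log count relative to furin-free reactions, lowess-adjusted and divided by median absolute deviation.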
# 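Further: purified furin at 1:10 enzyme:substrate in 50 mM HEPES pH 7.5.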
# Chain of furin, P09958 (P09958 whole entry): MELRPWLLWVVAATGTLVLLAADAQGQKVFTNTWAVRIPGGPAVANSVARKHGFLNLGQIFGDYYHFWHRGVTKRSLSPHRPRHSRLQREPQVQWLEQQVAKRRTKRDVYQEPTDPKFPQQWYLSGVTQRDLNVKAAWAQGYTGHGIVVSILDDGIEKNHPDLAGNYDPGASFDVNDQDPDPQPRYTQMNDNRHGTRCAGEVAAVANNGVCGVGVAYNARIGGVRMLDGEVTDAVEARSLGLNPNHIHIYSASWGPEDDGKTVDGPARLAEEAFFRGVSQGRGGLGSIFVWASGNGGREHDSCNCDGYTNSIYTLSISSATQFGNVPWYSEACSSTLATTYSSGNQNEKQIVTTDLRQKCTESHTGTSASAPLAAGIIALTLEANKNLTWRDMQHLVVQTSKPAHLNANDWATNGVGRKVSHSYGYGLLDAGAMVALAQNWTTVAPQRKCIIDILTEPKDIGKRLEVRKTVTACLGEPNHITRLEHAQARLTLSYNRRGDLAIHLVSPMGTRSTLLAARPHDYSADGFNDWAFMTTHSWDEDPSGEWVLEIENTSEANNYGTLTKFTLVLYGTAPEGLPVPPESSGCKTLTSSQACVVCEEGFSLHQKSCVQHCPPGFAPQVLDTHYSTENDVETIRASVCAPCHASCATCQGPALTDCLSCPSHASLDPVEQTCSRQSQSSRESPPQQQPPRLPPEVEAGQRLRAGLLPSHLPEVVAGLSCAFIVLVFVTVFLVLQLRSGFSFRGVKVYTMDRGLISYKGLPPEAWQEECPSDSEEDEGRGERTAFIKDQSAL
Sequence,furin cleavage Z-score (7.5 min),furin cleavage Z-score (15 min),furin cleavage Z-score (30 min)
B1,-0.179 (inactive),-0.988 (inactive),-0.748 (inactive)
B2,-0.809 (inactive),-0.763 (inactive),-1.97 (inactive)
B3,-0.763 (inactive),-1.25 (inactive),-0.298 (inactive)
B4,0.0385 (inactive),0.416 (inactive),-0.694 (inactive)
B5,-0.953 (inactive),0.314 (inactive),0.019 (inactive)
B6,7.52 (active),6.56 (active),6.64 (active)
B7,6.46 (active),7.09 (active),5.86 (active)
B8,1.89,0.659 (inactive),3.08
B9,3.99 (active),5.02 (active),5.53 (active)
B10,-0.828 (inactive),-0.615 (inactive),-0.629 (inactive)
B11,-0.917 (inactive),0.614 (inactive),0.838 (inactive)
B12,10.4 (active),12.6 (active),8.83 (active)
B13,-0.0827 (inactive),-0.32 (inactive),-1.27 (inactive)
B14,-1.82 (inactive),1.34,-0.804 (inactive)
B15,-0.151 (inactive),0.93 (inactive),-1.01 (inactive)
B16,-0.697 (inactive),0.386 (inactive),-0.234 (inactive)
B17,8.86 (active),7.9 (active),6.61 (active)
B18,11.1 (active),13.3 (active),9.59 (active)
B19,-0.402 (inactive),-0.0349 (inactive),-1.55 (inactive)
B20,-1.57 (inactive),-1.58 (inactive),0.193 (inactive)
B21,-0.446 (inactive),1.17,-0.99 (inactive)
B22,-2.89 (inactive),-0.0904 (inactive),-0.336 (inactive)
B23,3.24,4.83 (active),5.83 (active)
B24,5.25 (active),6.69 (active),5.72 (active)

Sequence,furin cleavage Z-score (7.5 min),furin cleavage Z-score (15 min),furin cleavage Z-score (30 min)
B25,-1.09 (inactive),-1.65 (inactive),-0.81 (inactive)
B26,-1.33 (inactive),-0.992 (inactive),-0.89 (inactive)
B27,0.222 (inactive),-2.26 (inactive),-1.5 (inactive)
B28,0.831 (inactive),-0.227 (inactive),-1.02 (inactive)
B29,7.91 (active),8.84 (active),6.68 (active)
B30,-0.133 (inactive),-0.269 (inactive),-0.327 (inactive)
B31,13.4 (active),14 (active),10.3 (active)
B32,0.916 (inactive),0.216 (inactive),0.59 (inactive)
B33,3.13,3.86 (active),4.66 (active)
B34,0.471 (inactive),0.0552 (inactive),1.44
B35,1.74,0.267 (inactive),-0.22 (inactive)
B36,9.58 (active),11.2 (active),9.06 (active)
B37,-0.815 (inactive),0.207 (inactive),1.06
B38,-1.13 (inactive),-0.661 (inactive),0.459 (inactive)
B39,0.905 (inactive),1.12,1.65
B40,-0.751 (inactive),-1.11 (inactive),-0.788 (inactive)
B41,0.236 (inactive),-0.291 (inactive),0.74 (inactive)
B42,-1.15 (inactive),-0.638 (inactive),-0.108 (inactive)
B43,0.143 (inactive),2,0.939 (inactive)
B44,11.8 (active),12.1 (active),9.6 (active)
B45,1.54,2.65,3.99 (active)
B46,-0.287 (inactive),1.15,-0.302 (inactive)
B47,1.48,0.933 (inactive),2.48
B48,5.74 (active),7.19 (active),8.22 (active)
